EPAC2 agonist = qHTS for Agonist of cAMP-regulated guanine nucleotide exchange factor 4 (EPAC2): primary screen; Rap guanine nucleotide exchange factor 4 (Homo sapiens), Q8WZA2; Potency, µM (series often up to 154 µM), inactives show top-dose activation, actives largely listed as activators; EPAC2 activation, biochemical qHTS; response scale: 100% = 6.5 mM cAMP response; 360,000 tested, 0.079% active; further: potency means the concentration at half of the fitted maximal effect; nearly all actives have a fitted effect of over 50% in size
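Compounds were added across a concentration range to EPAC2 (100 nM), RAP1B-BODIPY-GDP (250 nM) and GDP (50 uM). After 5 min at room temperature, fluorescence was recorded at 5-min intervals for 30 min.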
EPAC1 antagonist = qHTS for Antagonist of cAMP-regulated guanine nucleotide exchange factor 3 (EPAC1): primary screen; Potency, µM (series often up to 115 µM), inactives show at the top dose activity change, negative = inhibition, actives largely listed as inhibitors; EPAC1 GEF assay, Rap1b-BODIPY-GDP exchange fluorescence; AID 720709, 2013; 360,000 tested, 0.14% active;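 further: potency means the concentration at half of the fitted maximal effect; plate controls were vehicle for no effect and positive control for full effect; nearly all actives have a fitted effect of over 50% in size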
EPAC2 antag = qHTS for Antagonist of cAMP-regulated guanine nucleotide exchange factor 2 (EPAC2): primary screen. Rap guanine nucleotide exchange factor 4 (Homo sapiens), Q8WZA2. EPAC2 GEF exchange of Rap1B-BODIPY-GDP, fluorescence. Potency, µM (highest dose often 114 µM), for the others: at the highest dose activity, negative = inhibition, most hits filed as inhibitors. 360,000 tested, 0.18% active. AID 720708, 2013; further: potency means the concentration at half of the fitted maximal effect; on the % scale 0 is the no-effect control and ±100 the full control effect; nearly all actives have a fitted effect of over 45% in size
KCNH2 WT inh = qHTS for Inhibitors of KCHN2 3.1: Wildtype qHTS. U2OS, BacMam KCNH2, thallium flux FluxOr; stronger effect = lower value. 340,000 tested, 0.37% active. AID 720551, 2013. Voltage-gated inwardly rectifying potassium channel KCNH2 (Homo sapiens), Q12809. activity change, % at 1.84 µM;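 active means maximum activity change below -70%; inconclusive means maximum activity change between -70% and -50%; inactive means maximum activity change above -50%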; further: on the % scale 0 is the no-effect control and ±100 the full control effect
Target sequence (Q12809 whole entry, looked up): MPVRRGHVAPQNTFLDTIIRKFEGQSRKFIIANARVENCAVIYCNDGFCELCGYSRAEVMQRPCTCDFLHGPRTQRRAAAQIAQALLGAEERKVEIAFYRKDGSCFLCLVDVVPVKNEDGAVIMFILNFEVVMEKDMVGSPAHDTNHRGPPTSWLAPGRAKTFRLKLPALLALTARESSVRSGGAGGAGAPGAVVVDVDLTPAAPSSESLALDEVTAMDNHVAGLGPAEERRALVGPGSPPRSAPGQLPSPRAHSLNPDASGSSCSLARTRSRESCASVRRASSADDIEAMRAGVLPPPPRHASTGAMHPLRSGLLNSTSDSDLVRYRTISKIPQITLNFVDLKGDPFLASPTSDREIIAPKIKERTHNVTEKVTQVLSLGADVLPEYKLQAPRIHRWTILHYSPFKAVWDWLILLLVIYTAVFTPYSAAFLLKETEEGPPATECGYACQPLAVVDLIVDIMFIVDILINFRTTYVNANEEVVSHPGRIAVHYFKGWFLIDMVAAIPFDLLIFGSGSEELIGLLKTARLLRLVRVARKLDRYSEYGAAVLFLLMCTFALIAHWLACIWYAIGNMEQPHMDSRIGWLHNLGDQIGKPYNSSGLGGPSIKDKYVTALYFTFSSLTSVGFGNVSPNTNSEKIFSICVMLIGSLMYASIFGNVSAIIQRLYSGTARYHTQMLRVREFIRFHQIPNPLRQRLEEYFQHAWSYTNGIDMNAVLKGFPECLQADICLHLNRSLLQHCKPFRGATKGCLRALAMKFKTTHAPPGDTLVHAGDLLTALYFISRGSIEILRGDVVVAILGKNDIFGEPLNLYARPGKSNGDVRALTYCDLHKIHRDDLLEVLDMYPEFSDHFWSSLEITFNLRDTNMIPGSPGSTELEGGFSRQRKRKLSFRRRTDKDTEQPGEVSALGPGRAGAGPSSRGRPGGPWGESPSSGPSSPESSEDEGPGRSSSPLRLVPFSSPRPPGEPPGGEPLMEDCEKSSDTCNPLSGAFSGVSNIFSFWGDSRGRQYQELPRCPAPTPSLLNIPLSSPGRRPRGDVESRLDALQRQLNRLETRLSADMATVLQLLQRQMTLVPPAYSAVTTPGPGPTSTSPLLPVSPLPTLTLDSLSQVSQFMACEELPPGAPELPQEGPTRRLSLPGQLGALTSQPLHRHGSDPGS
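U2OS cells were transduced with wild-type KCNH2 virus (2.03 x 10^8 / mL) for 4 h at room temperature, then cultured overnight at 37 C. Thallium flux was read with FluxOr dye. Rate constants were normalized to DMSO controls.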
EPAC1 agonist = qHTS for Agonist of cAMP-regulated guanine nucleotide exchange factor 3 (EPAC1): primary screen. Rap guanine nucleotide exchange factor 3 (Homo sapiens), O95398. EPAC1 agonist qHTS, biochemical assay; response scale: 100% = response to 6.5 mM cAMP. Potency, µM (doses to about 154 µM), for the others: at the highest dose activation, most hits filed as activators. 360,000 tested, 0.073% active. AID 720707, 2013; further: potency means the concentration at half of the fitted maximal effect; nearly all actives have a fitted effect of over 60% in size
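EPAC1 100 nM, Rap1B–BODIPY-GDP 250 nM, unlabeled GDP 50 uM; compound titration; 5 min RT; kinetic read ex480/em540 at 5-min intervals ×30 min; data normalized to 6.5 mM cAMP agonist control.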
KCNH2 3.1 block = qHTS for Inhibitors of KCHN2 3.1: Mutant qHTS | activity change, % (tested at about 1.8 µM) | U2OS KCNH2 3.1, thallium flux FluxOr; stronger effect = lower value | 340,000 tested, 0.95% active | AID 720553, 2013 | Potassium voltage-gated channel subfamily H member 2, brain isoform KCNH2 3.1 (human);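 active means maximum activity change below -70%; inconclusive means maximum activity change from -70% to -50%; inactive means maximum activity change above -50%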;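 further: thallium influx rate constant from kinetic fluorescence after stimulation buffer; on the % scale 0 is the no-effect control and ±100 the full control effect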
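U2OS cells transduced with KCNH2 3.1 mutant virus (1.77 x 10^8 /mL, 4 h), plated overnight at 37 C, loaded 45 min with FluxOr dye plus Red40 quencher. Thallium flux rate constant from kinetic reads after stimulation buffer, normalised to controls.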
Active calls of the source: *; ? = inconclusive; . = not tested or not shown; [ ] = dose if it differs, or a comment. A selection: hits, their analogues and other compounds. The true share with any hit is near 1.4%. Unless noted, the call rests on the fitted dose curve; in most records, active means well fitted curve in the direction sought with a large enough effect; inconclusive means small, poorly fitted or top-dose-only effect, or another doubt; inactive means no such curve, though single readings can be large; an effect the other way counts as inactive or inconclusive.

SMILES	EPAC2 agonist	EPAC1 antagonist	EPAC2 antag	KCNH2 WT inh	EPAC1 agonist	KCNH2 3.1 block
CCCN1CCC(=O)N([C@H](CO)c2ccccc2)CC1	7.2%	?	0.8%	-2.8	6.4%	6.1
COc1ccc2nc(N3C(=O)C(O)=C(C(=O)c4ccco4)C3c3ccc(OC)c(OC)c3)sc2c1 (stereo not given)	-2.3%	-5.3%	2.9%	-3.5	1.0%	-14.1
COc1cccc(C(=O)/C=C/c2ccc(OCC#N)c(OC)c2)c1	12.9%	22.4µM*	-2.5%	22.0	1.1%	9.5
C/C(=N/NC(=O)CNC(=O)c1cccnc1)c1ccc(Cl)c(Cl)c1	13.3%	-3.2%	0.1%	1.0	5.2%	10.5
COc1ccc(CCNC(=O)c2csc3c2CCCC3)cc1	20.2%	2.6%	17.7%	-2.5	0.2%	11.5
Nc1nc(N)c2c(ccc3c2ccn3Cc2cccc([N+](=O)[O-])c2)n1	?	?	?	.	24.8%	.
COc1ccccc1N(CC(O)CN1CCOCC1)S(=O)(=O)c1ccccc1 (stereo not given)	6.6%	-11.2%	0.7%	-7.4	-1.3%	-13.7
Cc1cc(S(=O)(=O)c2ccc(Cl)cc2)nc(S(=O)(=O)c2ccc(Cl)cc2)c1C#N	-1.7%	-9.2%	-17.2%	1.8	-6.9%	-73.5*
Cc1ccc(S(=O)(=O)N2CCN(c3ccnc4cc(Cl)ccc34)CC2)cc1	-4.8%	-22.3%	-9.2%	-36.4	-2.5%	-102.4*
O=C1CCCN2N=C(SCC(=O)Nc3ccc(F)cc3F)SC2=N1	11.0%	2.2%	1.2%	-7.0	2.4%	13.7
CC(=O)Nc1ccccc1OCC(=O)NC(C)c1ccccc1 (stereo not given)	11.5%	4.9%	-6.1%[57.1 µM]	.	-1.6%	8.8
Nc1nc(CN2CCN(c3ccccn3)CC2)nc(Nc2ccc(F)cc2)n1	11.4%	-5.8%	-15.8%	-3.4	7.7%	-89.0*
CCC1(c2ccccc2)NC(=O)N(CC(=O)Nc2ccc(OC)nc2)C1=O (stereo not given)	?	112.7%	43.6%	-9.8	100µM*	-8.5
CCc1nnc(NC(=O)Cc2cc(OC)c(OC)c(OC)c2)s1	-2.5%	-0.4%	0.6%	3.7	0.9%	-15.1
COCCNC(=S)NN=C1CCC(c2ccccc2)CC1 (stereo not given)	-5.5%	-19.8%	-11.3%	-4.8	-9.6%	19.7
O=C(C1CCCCC1)N1CCC(c2nc3ccccc3[nH]2)CC1	6.4%	5.4%	3.7%	1.0	0.7%	-89.6*
CC(/C=C1\SC(=S)N(NS(=O)(=O)c2ccccc2)C1=O)=C\c1ccccc1	1.6%	39.8µM*	50.1µM*	2.6	-6.9%	0.0
CC1(C)Oc2ccc(NC(=O)C3COc4ccccc4O3)cc2O1 (stereo not given)	3.6%	-2.9%	-9.7%	-144.7*	10.5%	-172.2*
O=C(Nc1ccccc1NC(=O)c1ccccc1F)c1ccccc1F	9.8%	-1.9%	6.9%	-89.2*	6.6%	14.4
COc1ccc(/C=N/NC(=O)c2[nH]c3ccc(Br)cc3c2-c2ccccc2)c(C(=O)O)c1OC	-7.5%	79.4µM*	-14.1%	-0.9	-24.5%	3.2
COc1ccc(-c2cn(Cc3ccc(C(=O)NCc4ccc(C)cc4)cc3)c(C(C)N)n2)cc1 (stereo not given)	8.1%	-0.5%	2.2%	.	2.2%	.
COc1ccc(N2C(=O)C(CC(N)=O)N(NC(=O)CCc3ccccc3)C2=O)cc1 (stereo not given)	-0.4%	-8.1%	0.5%	1.7	-17.1%	18.0
CCOC(=O)c1c(NC(=O)c2cc3n(n2)C(C(F)(F)F)CC(c2cccs2)N3)sc(C)c1C (stereo not given)	5.7%	3.3%	6.6%	-4.1	4.0%	-78.3*
COc1ccc(-n2nnnc2CNC(=O)c2c(-c3ccccc3Cl)noc2C)cc1	2.2%	2.8%	-3.4%	-1.6	-2.4%	-25.1
COc1ccc(C)cc1N(CC(=O)NC1CCCC1)C(=O)Cn1nnc(-c2ccc(C)o2)n1	-3.4%	-0.2%	0.9%	1.5	10.3%	-101.0*
SMILES	EPAC2 agonist	EPAC1 antagonist	EPAC2 antag	KCNH2 WT inh	EPAC1 agonist	KCNH2 3.1 block
COC(=O)[C@H](Cc1c[nH]c2ccccc12)NC(=O)NCc1ccc(OC)c(OC)c1	6.6%	-21.0%	4.0%	-6.1	3.3%	17.0
CCCCCC(O)(CCN1CCCCC1)c1ccc(OCC)cc1 (stereo not given)	-1.9%	-9.5%	-5.3%	-98.9*	-2.4%	-113.9*
CC(C)[C@H](NS(=O)(=O)c1ccccc1)C(=O)OCC(=O)N1N=C(c2ccc(Cl)cc2)CC1c1ccco1 (stereo not given in full)	12.1%	-13.7%	-3.2%	-13.0	7.7%	-74.9*
Cc1ccc2oc(=O)n(Cc3ccc(OC(C)C)cc3)c2c1	8.2%	-8.8%	?	7.1	-12.5%	-2.4
CCOC(=O)C1(CCc2ccccc2)CCN(Cc2ccc(OC)cc2)CC1	1.3%	-8.9%	0.0%	-136.3*	3.7%	-111.4*
CCOc1cc(CN2CCN(CCOCCO)CC2)ccc1OC	1.7%	1.8%	0.8%	9.8	-2.5%	6.0
O=C(O)CC(C(=O)O)N1C(=O)/C(=C/C=C/c2ccco2)SC1=S (stereo not given)	9.5%	-25.6%	21.8%	-2.7	15.8%	13.6
OCC[C@@H]1C[C@H](O)[C@@H](O)[C@@]2(CCc3ccccc3O2)O1	4.0%	11.7%	-10.6%	-2.5	1.9%	15.7
COc1ccc(C(=O)NC(=S)Nc2ccc(N3CCCC3)cc2)cc1	11.2%	28.7%	0.5%	-0.5	8.1%	-89.2*
O=C(NCCCn1ccnc1)/C(=C/c1ccc(F)cc1)NC(=O)c1ccccc1	8.0%	-21.0%	0.4%	-8.6	3.7%	-115.8*
COc1ccc(C(=O)C(=O)N2CCC(c3ccccc3)CC2)cn1	10.8%	-21.3%	-9.1%	.	21.5%	.
Cc1ccc(O)c(C(=O)c2cc(C#N)c(=O)n(-c3nccs3)c2)c1	112µM*	58.4%	177.8%	-3.5	39.8µM*	-3.5
